# Screening data: PubChem BioAssay, several laboratories
# Hits are enriched below; roughly 3.9% of the tested compounds scored in any of these assays.
# aSyn 5UTR inh: MLPCN primary screen, SNCA 5' untranslated region. alpha-synuclein 5'UTR reporter, inhibitor activity. inhibition, % (tested at 7.5 µM). hit rate 0.82% among 300,000; in the data active means inhibition above about 60%;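 further: H4 neuroglioblastoma cells stably carrying SNCA 5'UTR luciferase fusion; 0% = DMSO wells and 100% = positive control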
# TROY signal inh: inhibitors of TROY-driven NF-kB signaling, primary screen, Q293 LMP1-TROYcd cells, NF-kB luciferase, uHTS; Q293 LMP1-TROYcd NF-kB luciferase reporter, 4 h; inhibition, % at 10 µM; hit rate 0.98% among 360,000;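 active means compounds whose plate-normalised and pattern-corrected inhibition of the luciferase reporter signal at the single screening dose is 50% or more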
# HIF-2a block: HIF-2a reporter inhibitors, primary screen, luminescence, 786-0 RCC cells; inhibition, % at 18.8 µM; 786-0 RCC cells HIF-2a reporter, luciferase luminescence, overnight; hit rate 0.72% among 360,000; AID 624352, 2012;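 active means inhibition of the luminescence signal of 40% or more relative to plate controls, in a single-dose primary screen at 18.75 µM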
# C8 TRAIL sens: viability loss with TRAIL in NB7+C8 cells, primary screen, TRAIL sensitizer project, cell-based, ATPlite luminescence; hit rate 1% among 360,000; AID 624354, 2012; inhibition (viability loss, TRAIL sensitization), % at 10 µM;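 active means compounds causing at least 50% loss of cell viability in the single-dose screen, relative to plate controls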
# TWEAK-Fn14 inh: inhibitors of TWEAK-Fn14 signaling, primary screen, luciferase reporter cells, uHTS | TWEAK-stimulated Fn14 reporter cells, luciferase luminescence, 8 h | inhibition, % at 10 µM | hit rate 2% among 360,000 | AID 1159606, 2016; in the data active means inhibition above about 50%
# HSP90 refold inh: HSP90 inhibitors, primary screen, cell lysate, luminescence; inhibition, % at 5.6 µM; Heat shock protein HSP 90 (rabbit reticulocyte lysate; luciferase refolding); hit rate 0.91% among 290,000; AID 1789, 2009; Rabbit reticulocyte lysate, luciferase refolding luminescence, 3 h;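 active means inhibition above the screen-wide mean plus 3 SD, computed separately per campaign, cut at about 16% in these data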;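 further: 0% = DMSO wells and 100% = 60 µM geldanamycin wells; inhibitors lower the luminescence because luciferase stays unfolded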
# An asterisk follows results filed as active; nt = not tested or not shown.
SMILES,aSyn 5UTR inh,TROY signal inh,HIF-2a block,C8 TRAIL sens,TWEAK-Fn14 inh,HSP90 refold inh
CCn1c(SCC(=O)Nc2nc(-c3ccccc3)cs2)nnc1-c1ccccc1,-3,43,-58,7,54*,1
Clc1cccc(-c2cc3nc4c(c(N5CCN(c6cnccn6)CC5)n3n2)CCCC4)c1,nt,26,-115,-16,61*,1
COC(=O)c1ccc(CNC(=O)CC[C@H]2O[C@@H](n3cc(C)c(=O)[nH]c3=O)C[C@@H]2O)cc1,nt,-3,11,1,19,nt
CC1(C)CC(=O)C2=C(C1)NC(Nc1nc3ccccc3o1)=NC2c1ccccn1 (configuration not stated),-21,-32,22,-39,2,-7
N#C/C(=C\Nc1ccccc1O)c1nc2ccccc2o1,-112,52*,-170,7,43,0
Cc1ccc(-n2c(Cl)c(Cl)nc(Cl)c2=O)cc1,nt,63*,94*,-8,102*,-5
CCc1ccc2c(c1)C(=O)c1ccccc1C2=O,-199,-67,-267,12,-36,2
O=C1CCC(=O)N1c1ccc(CSc2nc3ccccc3[nH]2)cc1,-48,-40,-74,11,-4,4
Cc1[nH]n(-c2ccccc2)c(=O)c1C(C[N+](=O)[O-])c1ccccc1Cl (configuration not stated),-7,-19,-1,-10,7,0
Cc1cc(/C=N/n2cnnc2)c(C)n1-c1ccc(OCc2ccc(Cl)cc2)cc1,-37,-22,-26,18,63*,6
CN(C)CCCN(C(=O)c1ccc(S(=O)(=O)N(C)C2CCCCC2)cc1)c1nc2ccc(Br)cc2s1,-26,6,-9,58*,-40,7
O=C(/C=C/c1ccc(Cl)cc1)N1CCN(c2ccc([N+](=O)[O-])c(N3CCOCC3)c2)CC1,18,56*,5,26,64*,2
CCCCCCCCCCC(C(=O)O)C1(C(=O)O)CCC(=O)O1 (configuration not stated),nt,-4,2,0,-18,nt
CC(=O)c1c(C)[nH]c(C(=O)NCc2ccccc2F)c1C,-16,8,-26,1,54*,-3
COc1cc(OC)cc(-c2cc3nc(C)c(CCC(=O)NC(C)CCc4ccco4)c(C)n3n2)c1 (configuration not stated),48,1,39,-7,8,-1
COc1ccc(Sc2ccc(NC(=O)c3ccccc3Cl)cc2C#N)cc1,-12,1,-2,24,15,-3
CCc1nc2c(OCc3ccc(F)cc3)cccn2c1N(C)C(=O)COc1ccccc1,nt,-2,-10,8,-18,nt
O=C1/C(=C/c2ccccc2)CCCc2ccccc21,-24,-26,-64,2,-15,-1
COCCn1c(C)cc(C(=O)COC(=O)c2cccnc2SC)c1C,nt,69*,-179,40,68*,nt
O[C@@H]1C[C@H](c2ccc(Cl)cc2)N(Cc2cccs2)C[C@H]1n1cc(-c2ccc(F)cc2)nn1,nt,-6,-7,12,-13,nt
c1ccc(CSc2ccc(-c3cccs3)nn2)cc1,-108,-65,-230,54*,-24,-6
CC(C)(C)c1ccc(C(=O)NNc2ncccc2-n2cccc2)cc1,-11,53*,-23,-17,8,0
O=C(CCCOc1ccc(Cl)cc1Cl)NCCCO,-7,0,-26,13,-23,11
CC(=O)N(C(C)=O)c1ncc2c([nH]c3ccccc32)c1C#N,65*,54*,-20,10,55*,2
CCCCCC(O)CCCC(=O)O (configuration not stated),nt,1,11,-1,-11,nt
SMILES,aSyn 5UTR inh,TROY signal inh,HIF-2a block,C8 TRAIL sens,TWEAK-Fn14 inh,HSP90 refold inh
O=C(NCCc1ccccc1)c1ccc(Cl)c(S(=O)(=O)N2CCCC2)c1,-67,-29,-164,12,-12,-4
O=C(/C=C/c1ccc(Cl)cc1Cl)N1CCN(c2ccc([N+](=O)[O-])c(N3CCOCC3)c2)CC1,24,20,8,1,31,-5
CC(C)COC(=O)c1ccc2c(c1O)C(=O)c1ccccc1C2=O,-3,29,-175,57*,71*,14
O=C(N/N=C/c1ccccc1O)c1ccc2c(c1)OCO2,-47,1,-256,45,-11,8
Cc1ccc(-c2nc(=S)c3c(n2Cc2cccnc2)CC(C)(C)OC3)cc1,15,7,20,0,74*,-1
CC(=O)NNc1nc(-c2ccccc2)c2cc(Cl)ccc2n1,nt,-6,19,2,-3,nt
Cn1c(Cl)nc2ccccc21,-13,5,-9,-4,19,2
O=C(NNC(=S)NC(=O)c1ccccc1[N+](=O)[O-])c1ccccc1O,6,-17,6,21,-14,2
COc1cccc(S(=O)(=O)N(C)C[C@H]2OCc3cnnn3CCCC(=O)N([C@H](C)CO)C[C@@H]2C)c1,nt,-6,-1,-8,-12,nt
C=CCC[C@@H](Cc1ccc(F)cc1)C(=O)OC[C@@H](NC(=O)[C@H](CC=C)CC(=O)N(CCO)Cc1ccccc1)c1ccccc1,nt,13,26,8,56*,nt
CS(=O)(=O)c1ccc(C(=O)OCc2nnc(-c3ccccc3)o2)cc1[N+](=O)[O-],45,66*,21,1,66*,3
CCS(=O)(=O)c1ccc(OC)c(N=Nc2ccc(O)c3ncccc23)c1,66*,-7,16,11,4,1
CCC(=O)N1CCCC1(C)C(=O)Nc1cc(OC)ccc1OC (configuration not stated),nt,3,10,0,-4,nt
CCc1ccc2oc(-c3ccc(OC)cc3)cc(=Nc3c(C)n(C)n(-c4ccccc4)c3=O)c2c1,-77,55*,-229,20,75*,11
CCCN(C(=O)c1ccco1)c1nnc(-c2cccc(C)c2)s1,-143,-58,-218,7,-34,5
CCN1C(=O)C(=O)c2cc(C)ccc21,nt,10,16,1,5,nt
O=C(Nc1ccc2nc3ccccc3nc2c1)c1ccccc1,-97,-45,-266,57*,2,0
CCc1ccc2c(c1)NC(=O)C2(C)Cc1ccccc1 (configuration not stated),nt,6,9,-20,12,nt
OCc1ccccc1-c1nc(NCC2CC2)nc2ccsc12,nt,0,13,-9,-10,nt
C/C(CC(=O)Nc1ccc([N+](=O)[O-])cc1)=N\NC(=O)c1ccccc1O,9,32,1,-10,-27,-1
